Source: ChEMBL document CHEMBL4513216, “Probing the Open Global Health Chemical Diversity Library for Multistage-Active Starting Points for Next-Generation Antimalarials” (ACS Infect Dis, 2020)
Hit rate of the full screen: of about 69,000 compounds, about 8,600 (12%) showed an effect of 50% or more. The sample holds strong results, similar compounds and a random draw of the others, so the mix is not that of the screen.

test system: Plasmodium berghei; test: Screen against P. berghei liver stage (PbLuc), transformed with Luciferase, at 10uM; format: functional, HepG2; details: tested at 10 uM

SMILES	INHIBITION [%]
O=C(c1ccco1)N1CCOCC2(C1)CN(c1ccoc1)C(=O)CO2 (stereo unspecified)	-8.28
CCOc1ccc(N2CCCN=C2NC(=O)c2ccc(OC)cc2)cc1	-8.07
O=C(O)CNc1cc(-c2cc(C(=O)NC3CC3)ccn2)c2cc[nH]c2n1	-21.1
CCN1CCn2c(C)cnc2C12CCN(C(=O)c1ccco1)CC2	3.81
O=C1CCOC[C@]2(CN(Cc3ccccc3)C[C@H]2c2cccnc2)N1	20.6
COc1ccc(CN2C[C@@H]3OCCN(CCN4CCCC4)[C@@H]3C2)cc1	82.3
CCn1cnnc1CNC(=O)c1cc(F)ccc1OC	29.7
Cc1nc(C2CCCN(C(=O)c3cnc(C)s3)C2)no1 (stereo unspecified)	-38
CCNC(=O)C1CCN(Cc2ccc(C(=O)Nc3nnc(C)s3)cc2)C1 (stereo unspecified)	57.35
NCCSc1nccc(-c2cnc(C3CC3)nc2-c2ccco2)n1	75.3
NC(=O)C(NC1CCN(Cc2ccc(F)cc2)CC1)c1ccccc1 (stereo unspecified)	-106
Fc1ccc(C2(CNCC(F)F)CCOC2)cc1 (stereo unspecified)	22.5
COc1ccc(CNCc2ccnc(N3CCCC3)c2)c(OC)c1	41.45
O=C(CCCOc1ccccc1F)NCCCC(=O)Nc1cn[nH]c1	51.7
O=C(c1ccncc1)N1CCC(Cc2cnc3[nH]ccc3c2)CC1	33.7
Cc1cc(C)n(CC2CN(Cc3cccnc3)CCO2)n1 (stereo unspecified)	18.7
Cn1cc(C2CCCN2C(=O)Cc2coc(-c3ccccc3)n2)cn1 (stereo unspecified)	13.9
CCc1cccc(N2CCC(NC(=O)c3cc[nH]n3)CC2)c1	77.3
COCCN1CC(O)CN(C(=O)c2cccc(C(F)(F)F)c2)CC1=O (stereo unspecified)	13.1
CCCS(=O)(=O)NCCn1ccc(-c2cccs2)n1	34.6
Cc1sc(C(=O)NC(C)C)cc1S(=O)(=O)N(C)C	-16.8
CN(CC(=O)N1CCC(COc2ccccc2)CC1)c1cnccn1	-16.295

SMILES	INHIBITION [%]
Cc1cccc(Oc2ccccc2CNC(=O)C2CCC(=O)NC2)c1 (stereo unspecified)	37.9
Cc1nn(C)c2nc(N3CCCCC3c3cccnc3)sc12 (stereo unspecified)	33.1
COCC1c2nnn(CC3CC3)c2CCN1C(=O)c1cccn1C (stereo unspecified)	-56.2
COc1cc(Br)c(CNC(C)c2nnc3n2CCC3)cc1OC (stereo unspecified)	47.1
NC(=O)c1c(SCCN2CCOCC2)sc2c(O)cc(=O)[nH]c12	20
Cc1noc(C)c1CCC(=O)NCC1(O)CCCN(c2ccccn2)C1 (stereo unspecified)	30.4
Cc1ccc(C(=O)N(CC2CCCO2)c2ccncc2)o1 (stereo unspecified)	24.1
CNC(=O)Cn1cc(Nc2cccc(F)c2C#N)cn1	-0.514
O=C(c1ccc(F)cc1)N1CCN2C[C@H](Oc3cccnc3)C[C@H]2C1	44.2
CCOc1ccc2nc(CN3CCC(CNC(C)=O)C3)ccc2c1 (stereo unspecified)	51.5
CN1CCc2cc(C(CNS(=O)(=O)c3cccs3)N3CCCC3)ccc21 (stereo unspecified)	20.5
Cc1ccc(S(=O)(=O)NC[C@H]2OC[C@@H](NCc3ccccn3)[C@@H]2O)cc1	38.9
CCNC(=O)c1ccoc1CN1c2ccccc2CC1C (stereo unspecified)	-3.19
CC(=O)N1CCOC(Cc2cccc(C(F)(F)F)c2)C1 (stereo unspecified)	7.1
CCCc1ccc(S(=O)(=O)NC(=O)CCC2CCCO2)cc1 (stereo unspecified)	4.71
COc1ccc(Cc2nc3c([nH]2)CC(C)(C)CNC3=O)cc1OC	13.9
CNC(=O)c1cn2cc(-c3cccc(Cl)c3)n(CC=C(C)C)c(=O)c2n1	76.7
CC(C)CN1C[C@H]2CCN(C(=O)c3ccccn3)CC[C@H]2S1(=O)=O	-19.6
c1cc(-c2ccc3c(c2)C2(CCNCC2)CC3)ccn1	82.2
C1CC(NCC2CC2)CN(Cc2noc(C3CC3)n2)C1 (stereo unspecified)	19.5
COc1ccccc1C(=O)N1CC(=O)N(Cc2ccco2)CC(O)C1 (stereo unspecified)	26.8
Cc1ccc(-c2ncc(C(=O)N3CCC[C@H](N)C3)c(O)n2)cc1	42.2

SMILES	INHIBITION [%]
CS(=O)(=O)N1CCC(C(=O)NC(Cc2ccsc2)c2nccs2)CC1 (stereo unspecified)	38.1
Cc1cc(C)n(CC2CCCN2C(=O)c2cncnc2C)n1 (stereo unspecified)	-2.1
COCc1nc(C2CCN(Cc3nccn3C)CC2)no1	-11.7
Cc1ccnn1CC(=O)N(C)Cc1cnn(-c2ccccc2)c1	50.8
CC(=O)c1cc(CN2C[C@@H]3CC[C@H]2CN(S(C)(=O)=O)C3)cs1	-52.2
CC(C(=O)NCCN1CCOCC1)n1cncn1 (stereo unspecified)	-2.33
Cc1cccc(CN2CCC(N(C)Cc3nnc(C4CC4)n3C)C2)c1 (stereo unspecified)	38.5
Cn1ccnc1C(=O)N[C@@H]1CN(Cc2ccc(F)cc2)[C@@H]2CCCO[C@@H]21	49.4
CN1CC2(CCNCC2)COc2ccccc2S1(=O)=O	-15.7
O=C(Cc1ccon1)N1CCN(c2ccc(F)cc2Cl)CC1	50
CCOc1c(Cl)cc(/C=C/c2ncc(C(=O)O)s2)cc1OC	7.27
Cc1cc2n(n1)CC(CNCc1ccc(OCC3CC3)nc1)CN2 (stereo unspecified)	60.7
CCN(CC1CCOCC1)C(=O)CCNC(=O)c1ccccc1F	32.2
COc1ccc(Cl)cc1S(=O)(=O)N(C)CC(=O)Nc1ccon1	-44.8
Fc1ccc2[nH]c3c(c2c1)CCN1C(c2ccncc2)N2CCC31CC2 (stereo unspecified)	-62.4
CCOC(=O)CNC(=O)NCc1cc(C)n(-c2ccccc2OC)c1C	63.1
CCOCCOC(C)C(=O)NCc1ccc(N2CCCCC2)cc1 (stereo unspecified)	21.7
CS(=O)(=O)N1CCCC1CS(=O)(=O)c1ccccc1 (stereo unspecified)	66.9
Cc1cc(C(=O)NCCN2CCN(S(C)(=O)=O)CC2)no1	10.3
O=C(c1cscn1)N1C[C@H]2CCC[C@@]2(COCc2ccccn2)C1	64.7
CCCn1ccnc1CN1CC[C@@H](NC(=O)c2cccnc2)[C@H](O)C1	12.9
Cc1cnnn1Cc1ncn2c1CN(Cc1cccs1)CCC2	15.9
